Out of some 65,000 compounds screened, about 2,100 (3.2%) showed an effect of 50% or more. The median lay at about -52%. This is one part of a sample in which strong results are shown more often than they occur.
Test system: Plasmodium falciparum
Assay: Screen against P. falciparum Asexual Blood Stage (ABS), at 5uM
Type: functional, Dd2
Settings: tested at 5 uM

Question: With OCC1COCCN(Cc2cc(C3CCCCC3)no2)C1 (centres undefined) as the compound, how does the INHIBITION read?
Answer: -122%

Question: For COc1c(C(=O)NCC(C)C)nnn1Cc1ccccc1, which INHIBITION is on record?
Answer: -128%

Question: With c1coc(-c2noc(CN3CCc4cncnc4C3)n2)c1 as the compound, how does the INHIBITION read?
Answer: 31%

Question: With Fc1ccc(CC2CCN(Cc3cscn3)CC2)cc1 as the compound, how does the INHIBITION read?
Answer: 50.7%

Question: For CC1Cc2cc(-c3cncn3CC(=O)NC(C)(C)C)ccc2N1C (centres undefined), which INHIBITION is on record?
Answer: 54.2%

Question: How did the INHIBITION turn out when Cc1cccc(CN2CCOCC3(CCN(C4CCOCC4)C3)C2)n1 (centres undefined) was run?
Answer: 42.5%

Question: How did the INHIBITION turn out when CN1[C@@H]2CC[C@H]1CN(C(=O)c1nnc3n1CCCCC3)CC2 was run?
Answer: -58.6%

Question: For Cc1[nH]c(=O)[nH]c(=O)c1CN1CCCC(CCc2ccc(F)cc2F)C1 (centres undefined), which INHIBITION is on record?
Answer: 52%

Question: For COc1cccc(CC2CCCN2Cc2nccn2C)c1 (centres undefined), which INHIBITION is on record?
Answer: 52%

Question: How did the INHIBITION turn out when Cc1cnn(C2CN(c3ccccc3S(=O)(=O)C(F)(F)F)C2)c1 was run?
Answer: -111%

Question: For Cc1ccc(CN2CC[C@H]3CO[C@H](CN(C)Cc4ccco4)[C@H]3C2)s1, which INHIBITION is on record?
Answer: 58.7%

Question: Cc1ccc(CCNC(=O)CC2COCCN2S(=O)(=O)N(C)C)s1 (centres undefined) was tested. Which INHIBITION did it give?
Answer: -49%

Question: How did the INHIBITION turn out when COC(=O)c1cc(C(=O)N2CCC(C)CC2)n(-c2ccccc2)n1 was run?
Answer: 43.3%

Question: Which INHIBITION does the source give for CC(=O)N(Cc1noc(C)n1)C1CCN(CCOc2ccccc2)C1 (centres undefined) here?
Answer: -79.1%

Question: With CN1[C@@H](C(=O)NCC2CC2)C[C@@H]2CN(Cc3ccco3)C[C@@H]21 as the compound, how does the INHIBITION read?
Answer: -99%

Question: c1coc(COCc2ncn3c2CN(Cc2cccs2)CCC3)c1 was tested. Which INHIBITION did it give?
Answer: -87%

Question: For CN1CCC(N(CCc2ccccc2)C(=O)c2ccc(C#N)cc2)CC1, which INHIBITION is on record?
Answer: 28.4%

Question: With Cn1cc(CN2CCCC(c3nccnc3-c3cccc(F)c3)C2)cn1 (centres undefined) as the compound, how does the INHIBITION read?
Answer: -45.2%

Question: For CN1CCCc2cc(-c3cncn3CCNC3CCS(=O)(=O)C3)ccc21 (centres undefined), which INHIBITION is on record?
Answer: -79.3%

Question: For CN1CCN(c2ccccc2CNC(=O)CSC(F)(F)F)CC1, which INHIBITION is on record?
Answer: 67.3%

Question: How did the INHIBITION turn out when Cc1cc(F)cc(S(=O)(=O)NCCCN2CCC(O)CC2)c1 was run?
Answer: -34.8%

Question: For COCc1ccc(C(=O)N2CCC(c3cc4nccnc4[nH]3)CC2)cc1, which INHIBITION is on record?
Answer: -69.8%

Question: With Clc1cccc(Cl)c1CNCCOc1ccccn1 as the compound, how does the INHIBITION read?
Answer: -77.7%

Question: CN(C)C(=O)CN1CCC(c2cncc(-c3cccc(Cl)c3)n2)CC1 was tested. Which INHIBITION did it give?
Answer: -53.1%

Question: How did the INHIBITION turn out when CC(C)Oc1ncnc2c1CCN(Cc1ccoc1)CC2 was run?
Answer: 31.6%

Question: For CS(=O)(=O)NC[C@]12COC[C@H]1CN(C(=O)C1CC(F)(F)C1)C2, which INHIBITION is on record?
Answer: -80.1%

Question: With Cc1cccn2c(CC(=O)N3CCC(CCn4cccn4)CC3)cnc12 as the compound, how does the INHIBITION read?
Answer: -1.65%

Question: With CN(Cc1ccco1)C[C@H]1OC[C@@H]2CCN(Cc3cccnc3)C[C@@H]21 as the compound, how does the INHIBITION read?
Answer: -38.5%

Question: c1ccc(CN2CCC3(COCc4cnc(NCC5CC5)nc43)C2)cc1 (centres undefined) was tested. Which INHIBITION did it give?
Answer: 50.2%

Question: How did the INHIBITION turn out when CCOCC(O)CN1CCN(C(=O)c2ccc(N(C)C)nc2)CC1 (centres undefined) was run?
Answer: -72.5%

Question: For CN1CCC(Cc2cncc(-c3ccccc3C(=O)O)n2)C1 (centres undefined), which INHIBITION is on record?
Answer: -92%

Question: c1ccc(C2=NOC3(CCN(Cc4c[nH]c5ccccc45)CC3)C2)cc1 was tested. Which INHIBITION did it give?
Answer: 36.1%

Question: With Cc1nc(CN2C(=O)C[C@H]3[C@H]2CCN3CC2CCOC2)cs1 (some centres undefined) as the compound, how does the INHIBITION read?
Answer: -84.1%

Question: Which INHIBITION does the source give for CCn1ccnc1CNCC(c1ccc(C)s1)N1CCOCC1 (centres undefined) here?
Answer: 54.1%

From ChEMBL document CHEMBL4513216, “Probing the Open Global Health Chemical Diversity Library for Multistage-Active Starting Points for Next-Generation Antimalarials” (ACS Infect Dis, 2020)
